# GPR151 ag – activators of human GPR151, primary screen, cell-based, PathHunter beta-arrestin, luminescence; PathHunter beta-arrestin GPR151 cells; AID 1508602, 2020; G-protein coupled receptor 151 (Homo sapiens), Q8TDV0; hit rate 1% among 650,000; activation, % at 11.2 µM; in the data active = activation above about 4.9%;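 note: 0% = median of compound wells and 100% = cells with positive control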
# Target sequence (Q8TDV0 whole entry, looked up): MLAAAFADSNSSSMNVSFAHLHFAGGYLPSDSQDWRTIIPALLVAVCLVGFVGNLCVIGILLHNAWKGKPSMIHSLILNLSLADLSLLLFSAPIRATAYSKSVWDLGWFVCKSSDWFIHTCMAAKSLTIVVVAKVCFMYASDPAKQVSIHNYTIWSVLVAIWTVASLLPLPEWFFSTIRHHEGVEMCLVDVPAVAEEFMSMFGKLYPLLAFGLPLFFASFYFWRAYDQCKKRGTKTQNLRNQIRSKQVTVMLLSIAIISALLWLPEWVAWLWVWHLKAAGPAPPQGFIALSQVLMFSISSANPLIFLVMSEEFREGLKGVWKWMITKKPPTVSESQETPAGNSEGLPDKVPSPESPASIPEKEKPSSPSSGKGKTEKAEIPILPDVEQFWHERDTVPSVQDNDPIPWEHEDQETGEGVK
# FBW7 act – FBW7 E3 ligase activators, primary screen, biochemical, AlphaScreen, human. AlphaScreen FBW7–phospho-cyclin E peptide binding, activator screen. normalized activity (activation), % at 26.1 µM. hit rate 0.13% among 650,000. AID 1259310, 2017; in the data active = normalized activity above about 1.9%;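 note: purified mutant Fbw7 with reduced substrate affinity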
# TEAD-YAP block – TEAD-YAP interaction inhibition, primary screen, TEAD-YAP interaction inhibitor project, luminescence, HEK-TIYL cells | hit rate 1.4% among 640,000 | inhibition, % at 9.12 µM | TEAD-Gal4/YAP UAS-luciferase luminescence; in the data active = inhibition above about 32%;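 note: 0% = median of test compound wells and 100% = reference inhibitor wells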
# MITF primary – MITF inhibitors, primary screen, biochemical, AlphaScreen, human; inhibition, % at 2.6 µM; AlphaScreen MITF homodimerization, bead proximity signal; AID 1259374, 2018; hit rate 0.91% among 650,000; Microphthalmia-associated transcription factor (Homo sapiens), O75030; in the data active = inhibition above about 50%;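 note: 0% = vehicle wells with protein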
# MITF inh conf – MITF inhibitors, retest of hits, confirmation, biochemical, AlphaScreen, triplicate; shares compounds with MITF primary; AlphaScreen MITF homodimerization, biotin/His-MITF beads; inhibition, % at 2.6 µM; hit rate 16% among 4,700;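 active = inhibition above a cutoff derived from the DMSO control wells, cut at about 28% in these data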;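 note: 0% = MITF dimer wells with DMSO only; inhibitors lower the bead chemiluminescence by keeping MITF from dimerizing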
# AlphaScreen DR – AlphaScreen optical interference compounds, dose response, counter-screen, biochemical, HTS; shares compounds with MITF primary; AlphaScreen optical interference counterscreen, cell-free; IC50, µM; hit rate 6% among 480; AID 1259373, 2018; call rule not given here
# AS interf ctr – AlphaScreen optical interference compounds, counter-screen for MITF inhibitor project, biochemical, triplicate | inhibition, % at 2.6 µM | LysRS AlphaScreen counterscreen, signal interference | AID 1259376, 2018 | shares compounds with MITF primary | hit rate 7.6% among 4,700;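 active = inhibition above a cutoff derived from the DMSO control wells, cut at about 30% in these data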
# * hit, by the source's call; · = no result shown. Hits are enriched below; roughly 3.5% of the tested compounds scored in any of these assays.
SMILES,GPR151 ag,FBW7 act,TEAD-YAP block,MITF primary,MITF inh conf,AS interf ctr,others
Cc1nc(NCc2cnn(C)c2C)sc1-c1ccn(-c2ccc(F)cc2)n1,2,0,4,15,·,·,
Clc1ccc(CN2CCN(Cc3ccco3)CC2)cc1,1,0,-8,86*,13,12,
O=C(CNCc1ccccc1Cl)Nc1ccccc1N1CCCCC1,-1,0,-8,62*,4,9,
CCOc1ccc(C2C(C(=O)OC)=C(C)NC3=C2C(=O)CC(c2ccc(OC)c(OC)c2)C3)cc1 (centres undefined),0,0,-11,0,·,·,
Cc1cccc(C)c1NC(=O)CNCCN1CCOCC1,-1,0,1,92*,-12,-5,
NC(=O)CCC(NC(N)=O)C(=O)O (centres undefined),0,0,7,16,·,·,
CCOC1(OCC)N=C(N)C2(C#N)C(c3ccc(NC(C)=O)cc3)C12C#N (centres undefined),-1,0,-1,55*,4,2,
CC1(C)C(=O)Nc2ccccc2N1C(=O)CN1C(=O)c2ccccc2C1=O,0,0,-4,-3,·,·,
Cc1cccc(-n2cc(-c3ccccc3)c3c(N4CCN(c5cc(C)ccc5C)CC4)ncnc32)c1,-1,0,-7,-4,·,·,
O=C(CC(c1cccs1)C1CCCCC1=O)c1ccco1 (centres undefined),1,0,1,-3,·,·,
O=C(CN(c1ccc(Cl)c(C(F)(F)F)c1)S(=O)(=O)c1ccccc1)NCc1cccnc1,0,0,5,51*,-4,-6,
CC(C(=O)Nc1ccccc1-c1ccccc1)N1CCCC1 (centres undefined),0,0,1,75*,13,19,
c1ccc(C2CCC(NCCc3ccccn3)CC2)cc1 (centres undefined),0,1,-14,59*,-20,-9,
O=C(NCCC1=CCCCC1)C(=O)NCC1CCCO1 (centres undefined),3,0,-43,10,·,·,
CCOC(=O)C1=C(N)N(c2ccccc2)C2=C(C(=O)CCC2)C1c1ccc(SC)cc1 (centres undefined),4,0,-6,11,·,·,
CC(=O)NCC(c1cccs1)S(=O)(=O)c1ccc(C)cc1 (centres undefined),1,1.9*,-7,51*,60*,-8,AlphaScreen DR=>6.4
CCCC(=O)Nc1ccc(C(=O)c2ccccc2)cc1NC(=O)CCC,-2,0,5,17,·,·,
Cc1nc(NCc2ccco2)c2c(C)c(C)sc2n1,-1,0,43*,59*,13,29,
CC(C)N1CCN(C(=O)c2ccco2)CC1,0,0,3,51*,2,1,
CC(C)(c1ccccc1)c1ccc(OCCCN2CCNCC2)cc1,0,0,6,58*,-5,3,
COc1ccc(OC)c(CN2CCN(Cc3ccccc3C)CC2)c1,-2,0,-3,51*,6,8,
C=CCc1cccc(/C=N/NC(=O)c2cccnc2)c1O,1,-1,14,11,·,·,
Cc1ccc(C2(C)CC(C)(C)N(C(=O)CSC#N)c3ccc(C)cc32)cc1 (centres undefined),2,0,30,11,·,·,
O=C(CCN1N=C(c2ccccc2)CCC1=O)NCc1ccc(Cl)cc1,0,0,-7,-3,·,·,
COC(=O)C1=C(C)N(C)C(=O)NC1c1ccc(I)cc1 (centres undefined),-1,0,-2,30,·,·,
SMILES,GPR151 ag,FBW7 act,TEAD-YAP block,MITF primary,MITF inh conf,AS interf ctr,others
O=C(NCC(O)C(=O)N1CCOCC1)c1cccc(Nc2ccc3[nH]ncc3c2)n1 (centres undefined),0,0,8,57*,62*,7,AlphaScreen DR=>6.5
N/C(=N\N=C(/N)c1ccccn1)c1ccccn1,-6,-1,61*,107*,100*,100*,
Cc1ccc(C)c(OCCOCCNC(C)(C)C)c1,0,0,2,33,·,·,
CC(NS(=O)(=O)c1ccccc1)c1ccccc1 (centres undefined),0,0,-10,11,·,·,
Cc1nc2sccn2c1-c1csc(Nc2ccccc2)n1,-1,0,-63,-2,·,·,
c1coc(CNCCOc2ccc3ccccc3c2)c1,-1,0,-10,87*,16,26,
Nc1nc(-c2cccnc2)nn1C(=O)c1ccc([N+](=O)[O-])cc1,-2,0,6,55*,12,17,
N#Cc1ccc(OC(=O)Cn2cnc3sc4c(c3c2=O)CCCC4)cc1,-1,0,-5,5,·,·,
Cc1cc(OCC(=O)Nc2cccnc2)cc(C)c1Br,-2,0,3,5,·,·,
O=S(=O)(Cc1ccc(Cl)cc1)NCCN1CCOCC1,0,0,-1,72*,9,10,
COC(=O)c1ccc(CN2CCN(Cc3nc4ccccc4n3Cc3ccccc3)CC2)o1,0,-1,-12,67*,11,27,
CCN(CC)c1ccc(C2NC(=O)NC(C)=C2C(=O)OCc2ccc3c(c2)OCO3)cc1 (centres undefined),-1,0,17,9,·,·,
COc1cccn2c(C(=O)N3CCCC3)c(C(F)(F)F)nc12,0,0,9,2,·,·,
FC(F)(F)c1ccccc1CN1CCN(Cc2ccccc2C(F)(F)F)CC1,1,0,-6,70*,4,8,
CCCC(=O)Nc1ccc2c(c1)C(=O)N(C1CCCCC1)C2=O,-1,0,11,58*,-5,-8,
COC(=O)c1ccc(C(=O)NC(=S)Nc2sc3c(c2C(N)=O)CCCC3)cc1,1,0,4,-4,·,·,
CC(=O)NNC(=O)CSc1nnnn1C1CCCCC1,-1,0,-5,76*,7,15,
Brc1ccc(/C=N/n2cnnc2)cc1,0,0,11,18,·,·,
C=CCNCCOCCOc1ccc(Cl)cc1C(C)(C)C,0,0,-2,69*,2,6,
CCOc1cc(CN2CCN(Cc3cccc(F)c3)CC2)ccc1OC,0,0,3,43,·,·,
